# Results as given in PubChem BioAssay (EPA / NIEHS).
# Results filed as inconclusive are left out. Some structures have more than one record in an assay (separate samples or runs), and their calls can disagree. Calls of active or inactive are those of the source. The calls were made as follows: active = hit-call score of the fitted dose curve at least 0.9, where 1 is the maximum; inconclusive = response in the unintended direction; inactive = score below 0.9.
# Tests used:
# [1] = target: Luciferin 4-monooxygenase (Photinus pyralis) (UniProt P08659); experiment: CCTE_Simmons_QuantiLum_inhib_2: CCTE's Firefly Luciferase Inhibition Assay, Simmons Lab (AID 2283767);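 as to AC50: potency for inhibitors that lower luciferase luminescence relative to DMSO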
# In short: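 First, 5 ng purified luciferase in phosphate buffer with BSA is dispensed per well. Next, test chemicals (5 nM to 87.5 uM final, 0.5% DMSO) are added and incubated 30 min at 37C in darkness. Finally, luciferin reagent is injected and luminescence read kinetically.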
# [2] = ACEA_AR_antagonist_AUC_viability: ACEA Biosciences xCELLigence Real-Time Cell Analysis on Androgen Receptor Antagonism for Viability (AID 2283776);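 also: 22Rv1 human prostate cancer cells growing on impedance electrode plates; area under impedance growth curve at 80 h after dosing as viability; hits lower the growth signal relative to DMSO meaning cytotoxicity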
# In short: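 Viability endpoint from label-free cell-index monitoring: 22Rv1 cultures treated with an eight-point 1:4 dilution series starting at 100 uM final, AUC at 80 h fitted against DMSO.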
# [3] = target: zebrafish Estrogen Receptor (ESR1), esr1 (gene 259252) (UniProt P57717); experiment: ATG_zfER1_XSP1: Attagene TRANS-FACTORIAL Multi-Species (XSP1) HepG2 Assay for zebrafish Estrogen Receptor (ESR1) (AID 2283772)
# In short: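 Transfect HepG2 with GAL4-UAS multi-reporter constructs; treat 24 h (medium carries 3 nM 6-alpha-fluorotestosterone); extract RNA, reverse-transcribe, PCR-amplify, FAM-label, digest with HpaI; resolve by capillary electrophoresis and compare against DMSO baseline.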
# [4] = tested on: zebrafish Estrogen Receptor (ESR2B), gene 317733; experiment: ATG_zfER2b_XSP1: Attagene TRANS-FACTORIAL Multi-Species (XSP1) HepG2 Assay for zebrafish Estrogen Receptor (ESR2B) (AID 2283773)
# In short: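 Multiplexed TRANS format in transfected HepG2 liver cells, chimeric NR-Gal4 from zebrafish ESR2B. 24 h dosing; medium contains 3 nM 6-alpha-fluorotestosterone. mRNA induction by RT-PCR/CE, positive direction vs DMSO.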
# [5] = tested on: frog Estrogen Receptor (ESR2), gene 100174814; experiment: ATG_frER2_XSP1: Attagene TRANS-FACTORIAL Multi-Species (XSP1) HepG2 Assay for frog Estrogen Receptor (ESR2) (AID 2283774)
# In short: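 HepG2, transient MRTU transfection (GAL4-UAS reporters, exogenous NR-Gal4 chimeras); 24 h compound exposure; 3 nM 6α-fluorotestosterone co-added; total RNA → RT-PCR → 6-FAM primer extension → HpaI → CE. Positive direction vs DMSO.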
# [6] = tested on: frog Estrogen Receptor (ESR1), gene 398734; experiment: ATG_frER1_XSP1: Attagene TRANS-FACTORIAL Multi-Species (XSP1) HepG2 Assay for frog Estrogen Receptor (ESR1) (AID 2283777)
# In short: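 Transient MRTU transfection, HepG2 (human liver); 24 h dosing, 3 nM 6α-fluorotestosterone co-added; RNA → RT-PCR → 6-FAM labeling → CE; upward activity vs DMSO.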
# [7] = tested on: zebrafish Estrogen Receptor (ESR2A), gene 317734; experiment: ATG_zfER2a_XSP1: Attagene TRANS-FACTORIAL Multi-Species (XSP1) HepG2 Assay for zebrafish Estrogen Receptor (ESR2A) (AID 2283778)
# In short: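 Transient transfection of HepG2 (human liver) with MRTU constructs; chemical dosing for 24 h; medium contained 3 nM 6-alpha-fluorotestosterone to partly stimulate AR. RT-PCR/CE fluorescence of reporter transcripts; positive direction vs DMSO.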
# [8] = target: chicken Estrogen Receptor (ESR1), ESR1 (gene 396099) (UniProt P06212); experiment: ATG_chERa_XSP1: Attagene TRANS-FACTORIAL Multi-Species (XSP1) HepG2 Assay for chicken Estrogen Receptor (ESR1) (AID 2283779)
# In short: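 Read-out: fluorescent reporter mRNA fragments resolved by capillary electrophoresis after RT-PCR and HpaI digestion. Transfected HepG2 cells carried chimeric NR-Gal4 constructs, were dosed 24 h with 3 nM 6-alpha-fluorotestosterone added, and activity was fitted upward relative to DMSO.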
# [9] = ACEA_AR_agonist_AUC_viability: ACEA Biosciences xCELLigence Real-Time Cell Analysis on Androgen Receptor Agonism for Viability (AID 2283775);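 as to AC50: viability read 80 hours after compound addition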
# In short: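 22Rv1 cells; impedance growth kinetics; 8-pt 1:4 dilutions from 100 uM top final, ≤0.5% DMSO; n = 2; 80 h read; AUC viability, loss-of-signal vs DMSO.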
# [10] = ArunA_CellTiter_hNP: Viability Assessment in the ArunA Biomedical's Oris Neural Crest (hNC) Cell Migration Assay (AID 2283753)
# In short: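 Viability read with CellTiter 96 Aqueous One after 72 h chemical exposure of human hNP1 neuroprogenitors, which were plated on Matrigel in LIF/bFGF medium 16 h beforehand. Endpoint fitted in positive direction relative to DMSO.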
# [11] = ArunA_Migration_hNP: ArunA Biomedical's Oris Neuroprogenitor (hNP) Cell Migration Assay (AID 2283754)
# In short: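 Readout is calcein-AM fluorescence (ex494/em517) of cells migrating into the detection zone, relative to DMSO. hNP1 cells (H9-derived) grown on Matrigel behind stoppers 16 h, then stoppers pulled and chemical applied 72 h; cytochalasin D as control.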
# [12] = ArunA_Migration_hNC: ArunA Biomedical's Oris Neural Crest (hNC) Cell Migration Assay (AID 2283755)
# In short: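 Calcein-AM fluorescence (ex494 nm/em 517 nm) in the stopper-defined detection zone quantifies migration of hNC cells after 72 h chemical exposure; 60,000 cells/well plated on Matrigel with LIF and bFGF, 16 h pre-incubation. DMSO baseline.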
# [13] = ArunA_NOG_NucleusCount: ArunA Biomedical's Neurite Outgrowth (NOG) Assay for Nucleus Count (AID 2283756)
# In short: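 Viable neuron count, from Hoechst nuclei passing size and intensity gates, imaged at 20x on differentiated H9-derived human neurons. Exposure lasted 48 h from seeding; activity was scored relative to DMSO.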
# [14] = ArunA_NOG_BranchPointsPerNeurite: ArunA Biomedical's Neurite Outgrowth (NOG) Assay for Branch Points Per Neurite (AID 2283759)
# In short: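 Automated image analysis traced neurites (processes >10 um) from valid cell bodies after Hoechst and βIII-tubulin staining. hNN cells from H9 embryonic stem cells, 48 h exposure. Fitted bidirectionally against DMSO.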
# Luciferin 4-monooxygenase (Photinus pyralis), sequence (P08659 whole entry, looked up): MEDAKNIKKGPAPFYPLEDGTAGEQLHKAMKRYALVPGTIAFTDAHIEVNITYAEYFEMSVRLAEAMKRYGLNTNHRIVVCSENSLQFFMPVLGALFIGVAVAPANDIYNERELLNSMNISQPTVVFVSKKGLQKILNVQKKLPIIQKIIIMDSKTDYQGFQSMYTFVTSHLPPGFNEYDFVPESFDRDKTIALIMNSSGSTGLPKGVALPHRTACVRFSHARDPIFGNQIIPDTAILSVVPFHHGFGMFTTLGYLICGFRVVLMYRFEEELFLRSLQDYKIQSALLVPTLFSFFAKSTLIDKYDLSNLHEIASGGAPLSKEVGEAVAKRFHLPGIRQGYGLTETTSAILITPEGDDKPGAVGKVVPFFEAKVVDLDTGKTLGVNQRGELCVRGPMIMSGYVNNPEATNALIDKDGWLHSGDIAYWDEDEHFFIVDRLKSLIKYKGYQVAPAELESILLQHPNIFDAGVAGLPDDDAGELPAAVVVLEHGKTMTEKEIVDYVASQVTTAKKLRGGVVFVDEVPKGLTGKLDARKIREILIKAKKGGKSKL
# zebrafish Estrogen Receptor (ESR1), esr1 (gene 259252), sequence (P57717 whole entry, looked up, the tested form may be a part): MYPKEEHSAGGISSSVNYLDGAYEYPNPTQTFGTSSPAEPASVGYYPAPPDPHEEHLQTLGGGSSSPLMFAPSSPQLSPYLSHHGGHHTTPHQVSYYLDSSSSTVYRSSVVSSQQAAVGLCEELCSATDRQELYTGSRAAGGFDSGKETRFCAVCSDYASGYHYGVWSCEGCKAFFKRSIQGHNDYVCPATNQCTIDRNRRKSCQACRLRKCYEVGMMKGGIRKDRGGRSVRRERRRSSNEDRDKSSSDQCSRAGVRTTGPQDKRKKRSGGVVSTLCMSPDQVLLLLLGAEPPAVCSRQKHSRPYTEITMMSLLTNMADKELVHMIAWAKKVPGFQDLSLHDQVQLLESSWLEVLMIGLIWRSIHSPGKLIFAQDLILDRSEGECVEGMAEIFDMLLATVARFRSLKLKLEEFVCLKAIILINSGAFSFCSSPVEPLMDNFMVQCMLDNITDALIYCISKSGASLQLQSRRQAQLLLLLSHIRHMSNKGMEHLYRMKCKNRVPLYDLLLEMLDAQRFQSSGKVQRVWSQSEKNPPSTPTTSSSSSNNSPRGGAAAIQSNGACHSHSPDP
# chicken Estrogen Receptor (ESR1), ESR1 (gene 396099), sequence (P06212 whole entry, looked up, the tested form may be a part): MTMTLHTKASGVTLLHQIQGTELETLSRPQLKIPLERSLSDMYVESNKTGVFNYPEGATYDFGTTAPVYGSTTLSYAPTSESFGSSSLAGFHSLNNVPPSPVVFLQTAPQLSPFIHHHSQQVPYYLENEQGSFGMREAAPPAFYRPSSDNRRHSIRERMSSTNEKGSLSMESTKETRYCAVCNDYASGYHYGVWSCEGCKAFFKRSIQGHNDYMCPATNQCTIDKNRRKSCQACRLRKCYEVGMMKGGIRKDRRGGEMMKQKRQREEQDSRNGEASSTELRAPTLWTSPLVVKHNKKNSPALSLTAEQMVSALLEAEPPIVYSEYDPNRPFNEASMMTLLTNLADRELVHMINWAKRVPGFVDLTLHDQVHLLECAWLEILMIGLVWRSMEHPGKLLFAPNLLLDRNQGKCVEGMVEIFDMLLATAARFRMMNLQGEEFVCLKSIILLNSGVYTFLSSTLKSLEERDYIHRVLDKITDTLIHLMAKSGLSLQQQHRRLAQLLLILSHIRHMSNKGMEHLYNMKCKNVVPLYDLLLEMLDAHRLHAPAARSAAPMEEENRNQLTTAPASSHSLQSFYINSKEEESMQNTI
smiles,measurement,setting,value
CC(=O)N1CCN(c2ccc(OC[C@H]3CO[C@](Cn4ccnc4)(c4ccc(Cl)cc4Cl)O3)cc2)CC1,outcome,[1],inactive
same,AC50,[2],32.4 µM (active)
CC/C(=C(/CC)c1ccc(O)cc1)c1ccc(O)cc1,outcome,[1],inactive
same,AC50,[3],0.00024 µM (active)
same,AC50,[4],0.0671 nM (active)
same,AC50,[5],0.078 nM (active)
same,AC50,[2],18 µM (active)
same,AC50,[6],0.0517 nM (active)
same,AC50,[7],0.0485 nM (active)
same,AC50,[8],0.0429 nM (active)
C[C@]12CC[C@@H]3c4ccc(O)cc4CC[C@H]3[C@@H]1CC[C@H]2O,outcome,[1],inactive
same,AC50,[9],90.7 µM (active)
same,AC50,[2],84.1 µM (active)
COc1ccc2cc(S(=O)(=O)N[C@H](CC(=O)N[C@H](Cc3ccc(CN4[C@H](C)CCC[C@@H]4C)cc3)C(=O)N(C)C(C)C)c3ccc4c(c3)OCO4)ccc2c1,AC50,[9],9.68 µM (active)
same,AC50,[2],9.32 µM (active)
CN(C)c1ccc(C(=C2C=CC(=[N+](C)C)C=C2)c2ccc(N(C)C)cc2)cc1,AC50,[1],3.03 µM (active)
same,AC50,[2],0.161 µM (active)
CC(C)(C)c1cc(/C=C2\SC(N)=NC2=O)cc(C(C)(C)C)c1O,outcome,[1],inactive
same,AC50,[9],13.5 µM (active)
same,AC50,[2],15.2 µM (active)
OC12N=C(c3ccccc3)SC1Cc1cc(Cl)ccc12 (stereo unspecified),AC50,[1],17.1 µM (active)
same,AC50,[2],76.2 µM (active)
COc1cc(C(=O)NC2CCN(C)CC2)ccc1Nc1ncc2c(n1)N(C1CCCC1)CC(F)(F)C(=O)N2C,outcome,[1],inactive
same,AC50,[9],0.00301 µM (active)
same,AC50,[2],0.00297 µM (active)
CC1=CC(=O)/C(=C(/C)O)C(=O)O1,outcome,[9],inactive
same,outcome,[2],inactive
NCc1cccc(C2CCN(C(=O)c3ccc(C#Cc4ccccc4F)o3)CC2)c1,outcome,[1],inactive
same,AC50,[2],22.1 µM (active)
O=C1O[C@H]([C@@H](O)CO)C(O)=C1O,outcome,[1],inactive
same,outcome,[2],inactive
C[C@]12CC[C@@H]3c4ccc(O)cc4CC[C@H]3[C@@H]1CCC2=O,AC50,[3],0.0145 µM (active)
same,AC50,[4],3.05 nM (active)
same,AC50,[5],6.32 nM (active)
same,outcome,[9],inactive
same,AC50,[2],71.6 µM (active)
same,outcome,[2],inactive
same,AC50,[6],3.11 nM (active)
same,AC50,[7],3.83 nM (active)
same,AC50,[8],5.08 nM (active)
Oc1ccccc1,outcome,[1],inactive
same,outcome,[2],inactive
O=c1c(-c2ccc(O)cc2)coc2cc(O)cc(O)c12,AC50,[1],7.86 µM (active)
same,AC50,[9],62.9 µM (active)
same,AC50,[2],28.8 µM (active)
CCN(Cc1cccc(S(=O)(=O)O)c1)c1ccc(C(=C2C=CC(=[N+](CC)Cc3cccc(S(=O)(=O)O)c3)C=C2)c2ccccc2S(=O)(=O)[O-])cc1,AC50,[1],15.8 µM (active)
same,outcome,[2],inactive
CCCCCCCCOc1ccc(C(=O)c2ccccc2)c(O)c1,AC50,[9],68.2 µM (active)
same,AC50,[2],13.7 µM (active)
O=C(Nc1ccc(Cl)cc1)Nc1ccc(Cl)c(Cl)c1,AC50,[10],25.9 µM (active)
same,AC50,[11],1.88 µM (active)
same,AC50,[12],1.46 µM (active)
same,outcome,[13],inactive
same,outcome,[14],inactive
same,AC50,[1],15.1 µM (active)
same,AC50,[9],6.35 µM (active)
same,AC50,[2],5.85 µM (active)
Cc1occc1C(=O)Nc1ccc(C(=O)N2CCC(F)(F)/C(=C\C(=O)N3CCC(N4CCCCC4)CC3)c3ccccc32)cc1,AC50,[9],31.2 µM (active)
same,AC50,[2],41.1 µM (active)
c1ccc(C[n+]2cccc3ccccc32)cc1,AC50,[9],50 µM (active)
O=C(O)c1ccccc1-n1cc(C(=O)O)c(=O)c2cc(Nc3c(F)cc(F)cc3Cl)c(Cl)cc21,outcome,[9],inactive
